# Test results from PubChem BioAssay.
# Active and inactive are the calls of the source.
# Legend:
# [1] = binders of probe aFSTL3 on microarray, primary screen, stem cell growth factor project, biochemical, small-molecule microarray, fluorescence 635/667 (AID 1064); conditions: higher = more signal;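 further: measures binding of the biotinylated anti-FSTL3 antibody to printed compounds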
# [2] = binders from COS7 lysate, DM2A8 probe, primary screen, torsin A project, cell lysate, small-molecule microarray, fluorescence 635/667 (AID 1065); conditions: higher = more signal, COS7 lysate expressing mutant human TOR1A
# [3] = binders of probe aFGF2 on microarray, primary screen, stem cell growth factor project, biochemical, small-molecule microarray, fluorescence 635/667 (AID 1067); conditions: higher = more signal;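 further: measures binding of biotinylated aFGF2 protein to printed compounds on slides; z-score merges feature fluorescence and signal-to-noise across triplicate slides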
# [4] = binders of probe aFGF10 on microarray, primary screen, stem cell growth factor project, biochemical, small-molecule microarray, fluorescence 635/667 (AID 1071); conditions: higher = more signal;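 further: score merges 667 nm spot intensity and signal to noise from triplicate slides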
# [5] = biological target: Neurogenic locus notch homolog protein 2 (Homo sapiens) (UniProt Q04721); test: Notch2 binders on small-molecule microarrays, primary screen, biochemical, small-molecule microarray, 635 nm fluorescence, stem cell growth factors (AID 1073); conditions: Notch2 binding, higher = more signal
# [6] = biological target: Pro-neuregulin-1, membrane-bound isoform (Homo sapiens) (UniProt Q02297); test: NRG1 binders on small-molecule microarrays, primary screen, psychiatric disease protein project, biochemical, small-molecule microarray, fluorescence 635/667 (AID 1075); conditions: NRG1 binding, 635 nm fluorescence, higher = more signal;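 further: score combines 667 nm spot fluorescence with signal to noise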
# Pro-neuregulin-1, membrane-bound isoform (Homo sapiens), sequence (Q02297 whole entry, looked up, the tested form may be a part, canonical isoform): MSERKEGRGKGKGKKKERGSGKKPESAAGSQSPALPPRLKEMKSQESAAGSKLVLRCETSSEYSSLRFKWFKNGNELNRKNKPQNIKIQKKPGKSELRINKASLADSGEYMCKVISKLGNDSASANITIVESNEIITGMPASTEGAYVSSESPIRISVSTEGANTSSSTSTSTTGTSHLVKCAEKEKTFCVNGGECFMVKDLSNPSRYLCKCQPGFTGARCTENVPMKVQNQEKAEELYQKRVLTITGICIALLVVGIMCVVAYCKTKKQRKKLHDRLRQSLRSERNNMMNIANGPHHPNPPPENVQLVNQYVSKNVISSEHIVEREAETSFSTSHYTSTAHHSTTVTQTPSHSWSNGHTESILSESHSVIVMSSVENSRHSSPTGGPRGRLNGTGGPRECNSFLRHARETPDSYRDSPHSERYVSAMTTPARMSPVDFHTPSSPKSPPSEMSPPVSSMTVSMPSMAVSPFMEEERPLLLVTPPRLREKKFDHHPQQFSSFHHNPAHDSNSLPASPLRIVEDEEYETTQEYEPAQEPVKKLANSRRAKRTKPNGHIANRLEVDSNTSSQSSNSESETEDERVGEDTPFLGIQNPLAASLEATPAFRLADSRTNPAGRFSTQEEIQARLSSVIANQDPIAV
# [7] = system: Neuregulin-1 EGF-like domain; test: binders of neuregulin-1 EGF-like domain, primary screen, biochemical, small-molecule microarray, 635 nm fluorescence (AID 1081); conditions: small-molecule microarray binding, higher = more signal;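 further: binding of the protein to compounds printed on small-molecule microarray slides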
# [8] = FRG1 promoter luciferase signal modulators, primary screen, FRG1 inhibition for FSHD, cell-based, C2C12 myotubes, firefly/Renilla luciferase, luminescence (AID 1084); conditions: higher = more signal, called active from +8 up or from −8 down
# [9] = binders of probe aFST on microarray, primary screen, stem cell growth factor project, biochemical, small-molecule microarray, fluorescence 635/667 (AID 1086); conditions: higher = more signal;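 further: score merges 667 nm fluorescence with signal-to-noise of each printed compound spot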
# [10] = binders of probe aHhip on microarray, primary screen, stem cell growth factor project, biochemical, small-molecule microarray, fluorescence 635/667 (AID 1087); conditions: higher = more signal;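 further: score merges spot fluorescence at 667nm with spot signal to noise ratio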
# [11] = system: PRMT1 (protein arginine N-methyltransferase 1); test: PRMT1 binders on small-molecule microarrays, primary screen, biochemical, small-molecule microarray, 635 nm fluorescence (AID 1088); conditions: small-molecule microarray binding, higher = more signal;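 further: binding of Prmt1 protein to compounds spotted on small-molecule microarray slides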
# [12] = yeast growth modulation, basal conditions, primary screen, YJM789 clinical isolate, OD600, 24 h (AID 1089);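 further: growth of clinical yeast isolate S. cerevisiae YJM 789 seeded 1000 cells per well; test concentration not given here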; conditions: S. cerevisiae YJM789 growth, higher = more signal, called active from +8 up or from −8 down
# [13] = fission yeast growth modulation, primary screen, strain 972, OD600, 24 h, no modulator (AID 1090);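 further: basal condition with compound alone and no growth modifier present; test concentration not given here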; conditions: S. pombe 972 growth, higher = more signal, called active from +8 up or from −8 down
# [14] = S. cerevisiae growth modulation with rapamycin, primary screen, strain BY4716, OD600, 96 h (AID 1091); conditions: higher = more signal, called active from +8 up or from −8 down; further: test concentration not given here
# [15] = biological target: Torsin-1A-interacting protein 2 (Homo sapiens) (UniProt Q8NFQ8); test: LULL1 binders on small-molecule microarray, primary screen, cell lysate, human LULL1 lysate, 635/667 nm fluorescence (AID 1092); conditions: hLULL1 lysate binding, 635 nm fluorescence, higher = more signal;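 further: probe is lysate of COS7 cells overexpressing human LULL1; score merges per-feature 667 nm fluorescence with signal-to-noise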
# Torsin-1A-interacting protein 2 (Homo sapiens), sequence (Q8NFQ8 whole entry, looked up): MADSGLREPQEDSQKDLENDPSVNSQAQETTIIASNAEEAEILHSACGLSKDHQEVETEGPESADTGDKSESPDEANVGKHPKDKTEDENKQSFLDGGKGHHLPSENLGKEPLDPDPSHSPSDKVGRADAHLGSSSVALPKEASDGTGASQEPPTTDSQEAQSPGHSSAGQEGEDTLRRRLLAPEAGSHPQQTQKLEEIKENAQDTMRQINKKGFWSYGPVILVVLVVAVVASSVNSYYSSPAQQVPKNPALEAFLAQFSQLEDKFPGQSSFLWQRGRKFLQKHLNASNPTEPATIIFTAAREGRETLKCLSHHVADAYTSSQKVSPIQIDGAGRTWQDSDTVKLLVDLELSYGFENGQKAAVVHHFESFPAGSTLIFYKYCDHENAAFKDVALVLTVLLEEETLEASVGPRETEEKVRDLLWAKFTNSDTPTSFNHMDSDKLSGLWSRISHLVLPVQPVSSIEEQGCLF
# [16] = E. coli growth modulation, two-sided OD650, primary screen, E. coli filamentation project, strain DRC41, 24 h (AID 1093); conditions: OD650, 24 h, higher = more signal, called active from +8 up or from −8 down;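 further: MC1000 strain lacking acrAB efflux and sulA so SOS filamentation is blocked; test concentration not given here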
# [17] = small-molecule microarray binders of probe aLefty2, primary screen, biochemical, biotinylated probe, 635/667 nm fluorescence (AID 1094); conditions: higher = more signal;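 further: score merges spot fluorescence near 667 nm with spot signal-to-noise ratio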
# [18] = system: Noggin (protein binding on small-molecule microarray); test: Noggin binders on small-molecule microarray, primary screen, biochemical, 635/667 nm fluorescence (AID 1095); conditions: 635 nm fluorescence, higher = more signal;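 further: score merges 667 nm feature fluorescence with signal to noise over triplicate slides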
# [19] = biological target: Neurogenic locus notch homolog protein 3 (Homo sapiens) (UniProt Q9UM47); test: NOTCH3 binders on small-molecule microarray, primary screen, biochemical, 635/667 nm fluorescence (AID 1096); conditions: NOTCH3 binding, 635 nm fluorescence, higher = more signal
# Neurogenic locus notch homolog protein 3 (Homo sapiens), sequence (Q9UM47 whole entry, looked up): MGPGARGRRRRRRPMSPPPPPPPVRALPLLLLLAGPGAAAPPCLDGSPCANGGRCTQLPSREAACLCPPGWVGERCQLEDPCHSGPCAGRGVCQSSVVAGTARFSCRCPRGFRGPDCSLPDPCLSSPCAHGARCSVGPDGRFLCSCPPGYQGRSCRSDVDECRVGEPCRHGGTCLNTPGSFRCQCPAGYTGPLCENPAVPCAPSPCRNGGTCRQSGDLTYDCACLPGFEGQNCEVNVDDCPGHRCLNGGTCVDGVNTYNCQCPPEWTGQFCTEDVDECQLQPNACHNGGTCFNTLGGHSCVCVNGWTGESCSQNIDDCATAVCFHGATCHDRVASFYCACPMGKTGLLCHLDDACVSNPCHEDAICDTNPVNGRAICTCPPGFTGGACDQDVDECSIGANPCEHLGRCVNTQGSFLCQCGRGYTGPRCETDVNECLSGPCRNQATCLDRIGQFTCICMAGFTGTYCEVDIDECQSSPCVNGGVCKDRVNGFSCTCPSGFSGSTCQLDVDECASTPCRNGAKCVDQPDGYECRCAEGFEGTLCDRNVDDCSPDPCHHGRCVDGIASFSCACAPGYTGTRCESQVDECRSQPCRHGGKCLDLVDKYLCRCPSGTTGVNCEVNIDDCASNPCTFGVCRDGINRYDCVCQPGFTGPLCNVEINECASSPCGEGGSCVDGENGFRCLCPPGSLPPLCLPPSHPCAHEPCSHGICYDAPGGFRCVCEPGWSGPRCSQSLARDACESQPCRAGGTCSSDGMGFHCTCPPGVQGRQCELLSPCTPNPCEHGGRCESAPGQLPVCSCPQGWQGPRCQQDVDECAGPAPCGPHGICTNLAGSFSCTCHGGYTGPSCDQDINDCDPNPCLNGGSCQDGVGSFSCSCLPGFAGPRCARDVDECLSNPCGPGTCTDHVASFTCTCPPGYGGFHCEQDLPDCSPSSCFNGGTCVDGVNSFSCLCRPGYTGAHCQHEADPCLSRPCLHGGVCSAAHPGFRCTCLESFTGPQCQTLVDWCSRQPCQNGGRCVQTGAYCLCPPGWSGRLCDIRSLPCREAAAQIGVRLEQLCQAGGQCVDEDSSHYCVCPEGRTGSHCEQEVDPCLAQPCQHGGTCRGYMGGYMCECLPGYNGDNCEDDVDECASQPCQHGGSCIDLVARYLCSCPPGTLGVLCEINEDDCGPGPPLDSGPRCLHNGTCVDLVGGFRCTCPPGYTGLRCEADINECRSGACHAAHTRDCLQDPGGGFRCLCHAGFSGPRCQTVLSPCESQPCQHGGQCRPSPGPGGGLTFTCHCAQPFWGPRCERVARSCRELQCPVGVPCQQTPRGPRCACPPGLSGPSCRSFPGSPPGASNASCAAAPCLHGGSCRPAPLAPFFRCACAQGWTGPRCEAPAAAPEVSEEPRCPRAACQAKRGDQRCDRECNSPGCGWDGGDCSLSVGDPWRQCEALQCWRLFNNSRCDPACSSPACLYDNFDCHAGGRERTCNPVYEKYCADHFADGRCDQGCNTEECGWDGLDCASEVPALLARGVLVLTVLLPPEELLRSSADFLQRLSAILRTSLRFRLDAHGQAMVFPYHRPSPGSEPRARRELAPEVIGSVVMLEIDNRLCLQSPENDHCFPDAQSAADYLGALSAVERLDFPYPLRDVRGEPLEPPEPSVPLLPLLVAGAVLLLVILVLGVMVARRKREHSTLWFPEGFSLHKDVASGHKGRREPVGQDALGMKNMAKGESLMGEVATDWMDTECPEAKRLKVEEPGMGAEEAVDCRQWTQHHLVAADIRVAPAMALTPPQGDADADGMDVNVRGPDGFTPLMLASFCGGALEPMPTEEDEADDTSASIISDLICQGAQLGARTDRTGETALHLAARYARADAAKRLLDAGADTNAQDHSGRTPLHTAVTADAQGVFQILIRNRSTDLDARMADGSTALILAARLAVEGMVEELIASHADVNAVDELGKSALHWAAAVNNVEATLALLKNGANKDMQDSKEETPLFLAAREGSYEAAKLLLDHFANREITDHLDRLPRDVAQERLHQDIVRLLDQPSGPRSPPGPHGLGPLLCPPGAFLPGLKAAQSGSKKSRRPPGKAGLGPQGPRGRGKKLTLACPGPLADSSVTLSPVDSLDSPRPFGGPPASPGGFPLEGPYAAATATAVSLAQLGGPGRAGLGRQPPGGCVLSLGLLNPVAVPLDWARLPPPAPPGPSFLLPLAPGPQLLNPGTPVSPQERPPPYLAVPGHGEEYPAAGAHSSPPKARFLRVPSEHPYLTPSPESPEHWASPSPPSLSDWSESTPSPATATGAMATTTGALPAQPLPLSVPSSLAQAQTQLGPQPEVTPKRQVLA
# [20] = small-molecule microarray binders of probe aEGFR, primary screen, biochemical, biotinylated probe, 635/667 nm fluorescence (AID 1097); conditions: higher = more signal;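 further: probe is a biotinylated anti-EGFR antibody binding compounds printed on slides; score combines fluorescence near 667 nm and signal to noise of each spot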
Compound,composite z-score [1],composite z-score [2],composite z-score [3],composite z-score [4],composite z-score [5],composite z-score [6],composite z-score [7],z-score [8],composite z-score [9],composite z-score [10],composite z-score [11],z-score [12],z-score [13],z-score [14],composite z-score [15],z-score [16],composite z-score [17],composite z-score [18],composite z-score [19],composite z-score [20]
COC(=O)[C@@]1(Cc2ccc(OC)cc2)[C@H]2c3cc(C(=O)N(C)C)n(C)c3C[C@H]2CN1C(=O)c1ccccc1,0.32,0.35,0.24,0.759,1.66,1.85,1.18,1.76 (inactive),1.48,0.658,1.4,0.116 (inactive),-0.756 (inactive),9.05 (active),3.73,-1.63 (inactive),0.654,0.727,1.02,0.382
CN(C)C(=O)[C@@]1(CCS(=O)(=O)c2ccccc2)COC(c2ccc(OCCCO)cc2)=N1,0.578,-0.149,0.127,0.568,0.331,1.8,1.36,-2.05 (inactive),0.47,-0.141,0.494,-0.126 (inactive),1.45 (inactive),0.546 (inactive),3.63,0.199 (inactive),-0.0258,-0.252,-0.136,0.36
C=CCNC(=O)[C@@H]1[C@H]2C(=O)O[C@H](c3ccccc3)[C@H](c3ccccc3)N2[C@H](c2ccc(O)cc2)[C@@]12C(=O)N(C(=O)OCCOC)c1ccc(C#CCNC(N)=O)cc12,0.2,0.383,0.0793,0.714,0.211,1.22,0.955,-0.989 (inactive),1.15,-0.311,1.03,-1.76 (inactive),0.18 (inactive),0.462 (inactive),2.29,-0.213 (inactive),0.261,1.12,1.1,-0.0549
COc1ccc([Si](C)(C)[C@@H]2[C@@H](CCO)O[C@]3(C(=O)N(Cc4ccc(N(C=O)c5ccccc5)cc4)c4ccccc43)[C@H]2C)cc1,0.235,0.0422,-0.0332,0.255,0.719,0.508,0.565,-3.73 (inactive),0.643,-0.0994,0.883,1.47 (inactive),0.552 (inactive),25.3 (active),0.758,0.0689 (inactive),0.122,0.445,0.332,-0.0466
